Compound activity (PubChem BioAssay)
HepG2 viability – kills HepG2 cells in TGF-b inhibitor counter-screen | HepG2 CAGA-GFP viability, ATP luminescence, 18 h | actives 0.76% (n = 410,000) | Potency, µM (titrated, usually from 46.1 µM), for the others: at the highest dose activity change, negative = cytotoxicity, usual class: cytotoxic | AID 588856
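CellTiter-Glo luminescence gave cytotoxicity after 18 hours at 37 degrees C. The cells were HepG2 CAGA-GFP in 1% FBS DMEM, stimulated with 500 pg/mL TGF-beta after compound addition. %Activity was normalised to no-cell wells (complete cell-killing) and DMSO (no toxicity), and curves were fitted and classified.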
HTT ATP protect – cytoprotection in Huntington HTT-Q103 PC12 cell model. PC12 HTT-Q103 induced, cytoprotection, ATP luminescence, 40 h. AID 1471. actives 0.14% (n = 230,000). Potency, µM (titrated, usually from 56.4 µM), for the others: cytoprotection (ATP increase), actives largely listed as activators; further: % of control where 0% means no effect; nearly all actives have a fitted effect of over 45% in size
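Compounds added alongside 100 nM tebufenozide, which induces toxic Q103 huntingtin exon 1-GFP in stable PC12 cells; surviving cells quantified by luminescent ATP measurement. Medium: phenol red-free DMEM, 5% equine and 5% calf serum.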
ATXN2 expr inh – ATXN2 expression inhibition | Potency, µM (doses to about 57 µM), without a hit: top-dose activity change, negative = inhibition, most hits filed as inhibitors | actives 0.72% (n = 360,000) | AID 1745845 | HEK-293 ATXN2-luciferase reporter, luminescence, 24 h; further: on the % scale 0 is the no-effect control and ±100 the full control effect; nearly all actives have a fitted effect of over 55% in size
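ATXN2-luciferase reporter cells (luciferase flanked by upstream and downstream ATXN2 gene portions) were treated 24 h at 37 °C with compounds at up to 57 uM. SteadyGlo luminescence gave expression; GF-AFC fluorescence gave viability.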
HTT aggregate – mutant huntingtin aggregation inhibition | PC12 HttQ103-GFP aggregates, Acumen cytometry, 40 h | Potency, µM (series often up to 46.1 µM), without a hit: top-dose activity change, negative = inhibition, actives largely listed as inhibitors | actives 1.1% (n = 220,000); further: on the % scale 0 is the no-effect control and ±100 the full control effect; nearly all actives have a fitted effect of over 60% in size
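Steps: seed 1500 PC12 HTTQ103-GFP cells/well; add tebufenozide, 100 nM final; add compound titration; add ATPLite reagent; quantify GFP aggregates by laser scanning cytometry.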
ATXN viability – reduces viability in counter-screen for ATXN expression inhibitors. S2 cells (HEK-293 line with an ATXN2-luciferase reporter) viability, CellTiter-Fluor protease fluorescence, 24 h. Potency, µM (titrated, usually from 56.7 µM), hits mostly cytotoxic. AID 651635. actives 0.49% (n = 400,000); further: nearly all actives have a fitted effect of over 40% in size
TGFb inhibitor – inhibitors of TGF-b signaling; HepG2 CAGA-GFP TGF-b/SMAD3 reporter, GFP fluorescence, 18 h; TGF-beta stimulated, 500 pg/mL final; Potency, µM (doses to about 46.1 µM), for the others: at the highest dose activity, negative = inhibition, hits mostly inhibitors; actives 1.2% (n = 410,000); further: on the % scale 0 is the no-effect control and ±100 the full control effect; nearly all actives have a fitted effect of over 65% in size
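Using HEPG2 CAGA-GFP reporter cells at 1000 cells/well, we pinned test compounds, stimulated with recombinant TGF-beta (500 pg/mL final) and measured total well GFP after 18 h.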
Numbers without * were called inactive; i = inactive; ? = inconclusive; nt = no result shown; [ ] = remark or other dose. Rows were chosen to be rich in hits. Some 2.8% of all compounds tested hit in one or more screens of this group. The call rests on the fitted dose curve; in most records, active means well fitted curve in the direction sought with a large enough effect; inconclusive means small, poorly fitted or top-dose-only effect, or another doubt; inactive means no such curve, though single readings can be large; an effect the other way counts as inactive or inconclusive. Potency means the concentration at half of the fitted maximal effect.

SMILES	HepG2 viability	HTT ATP protect	ATXN2 expr inh	HTT aggregate	ATXN viability	TGFb inhibitor
CCc1cccc2c1Sc1ccccc1CC2N1CCNCC1 (stereo not drawn)	-134%	nt	nt	nt	nt	?
CCOC(=O)N1CCN(C(=O)c2ccc(-c3ccccc3OC)nc2N2CCC(N3CCCC(CO)C3)CC2)CC1 (stereo not drawn)	nt	nt	nt	nt	i	nt
COc1ccccc1N1CCN(Cc2ccc(O)c3ncccc23)CC1	-57%	-77%[10 µM]	3.5µM*	1.1µM*	?	?
Cn1c(N)c(C(=O)COC(=O)c2cc(-c3ccco3)nc3ccccc23)c(=O)n(Cc2ccccc2)c1=O	nt	10µM*	nt	32%	nt	nt
Cc1ccc(NC(=O)c2ccco2)c(NC(=O)c2ccccc2)c1	2%	nt	-1%	nt	i	-1%
COc1ccc(C(=O)/C=C/C(=O)N(CC(=O)NC2CCCCC2)Cc2ccccc2)c(O)c1	-7%	-59%[10 µM]	?	?	?	?
COc1cccc(-c2nn(C)c3sc(C(=O)NCCCN(C)Cc4ccccc4)cc23)c1	-22%	nt	28µM*	nt	?	-11%
CC#CCN1c2ccccc2[C@]23C[C@@H](C(=O)OC)N(S(=O)(=O)c4ccc(Br)cc4)C2=NC(C(=O)OC)=C(C(=O)OC)[C@H]13	nt	-7%[10 µM]	nt	nt	nt	nt
COc1ccc(C(NC(=O)c2cccnc2)c2cc(Cl)c3cccnc3c2O)cc1OC (stereo not drawn)	-102%	-76%	16µM*	2.8µM*	i	?
CC1=C(/C=C/C(C)=C/C=C/C(C)=C/C=O)C(C)(C)CCC1	nt	-81%	nt	nt	nt	nt
C/C(=N\Nc1ccc(Cl)c(C(=O)O)c1)c1ccccn1	-2%	3%[10 µM]	-14%	-10%[9.22 µM]	25µM*	12%
Cn1c(SCCOc2ccccc2Cl)nnc1-c1ccncc1	10%	-1%	-18%	0.79µM*	i	-24%
CCOC(=O)C(CC)(CC)C(=O)/C=C/c1cccc(Br)c1	-116%	nt	?	nt	?	14µM*
CN(C(=O)COc1ccccc1C(=O)Nc1ccccc1)c1ccccc1	-26%	nt	nt	nt	nt	?
O=c1cc(-c2ccccc2)oc2cc(O[C@H]3O[C@H](CO)[C@@H](O)[C@H](O)[C@@H]3O)c(O)c(O)c12	nt	-7%	nt	nt	nt	nt
C[C@H](CCC(=O)NCC(=O)O)C1CC[C@H]2[C@H]3C(C[C@H](O)[C@]12C)[C@@]1(C)CC[C@@H](O)C[C@H]1C[C@H]3O (stereo partly drawn)	nt	-34%	nt	nt	nt	nt
C=CC[n+]1cccc2cccc(O)c21	-1%	nt	nt	nt	nt	1%
CCOC(=O)c1ccccc1NC(=O)CSc1nc2ncccc2[nH]1	-1%	nt	nt	nt	nt	-16%
CC(C)C(CCNC1CCN(C)CC1)c1ccc(Cl)cc1 (stereo not drawn)	-103%	nt	?	nt	?	?
N#Cc1c(N)[nH]c2ccc(Sc3ccccc3)cc12	1%	nt	2%	nt	?	16µM*
Cc1ncc(CO)c(/C=N/NC(=O)c2ccc(Br)cc2)c1O	nt	40%[10 µM]	nt	11µM*	nt	nt
COc1ccc(-c2csc(NC(C)=O)n2)cc1OC	2%	-10%	22%	-2%	i	7%
CC1CCc2c(sc(NC(=O)CSc3ncn[nH]3)c2C#N)C1 (stereo not drawn)	-36%	-2%[10 µM]	0.34µM*	-17%[9.22 µM]	i	-4%
CC(N)(C(=O)O)c1ccc(S(=O)(=O)O)cc1 (stereo not drawn)	nt	-16%	nt	nt	nt	nt
Cc1csc(NC(=O)c2sc3nc4c(c(C(F)(F)F)c3c2N)CCC4)n1	nt	nt	0.097µM*	nt	nt	nt
SMILES	HepG2 viability	HTT ATP protect	ATXN2 expr inh	HTT aggregate	ATXN viability	TGFb inhibitor
COc1ccc([N+](=O)[O-])cc1NC(=O)C(C)c1ccccc1 (stereo not drawn)	1%	-16%[0.074 µM]	-7%	10%	i	-11%
Cc1c(-c2ccc(O)cc2)nn(-c2ccc(O)cc2)c1-c1ccc(OCCN2CCCCC2)cc1	nt	-29%	nt	nt	nt	nt
COc1cccc(-c2cnc(-c3ccncc3)nc2C2CCN(C(=O)Cc3csc(C)n3)CC2)c1	nt	nt	nt	nt	i	nt
O=[N+]([O-])c1ccc(Oc2cccc3cccnc23)c([N+](=O)[O-])c1	-37%	nt	11%	22µM*	i	?
CC(=O)Nc1ccc(NC(=O)c2ccc(S(=O)(=O)N(C)c3ccccc3)cc2)cc1	-29%	nt	nt	nt	?	-14%
Cc1ccc(-c2nc(CS(=O)CC(=O)N3CCN(c4cccc(Cl)c4)CC3)c(C)o2)cc1 (stereo not drawn)	-13%	nt	nt	nt	nt	?
CCC1(C2CCN(C(=O)c3ccccc3C(C)=O)CC2)NC(=O)N(CCc2scnc2C)C1=O (stereo not drawn)	nt	nt	nt	nt	i	nt
CCCc1ccc(S(=O)(=O)NCCc2ccncc2)cc1	-25%	-5%	2%	?	i	1%
CCN1CCC(N(Cc2ccc3c(c2)OCO3)C(=O)Nc2ccc(Br)c(C)c2)CC1	-95%	nt	25µM*	nt	?	?
CCOC(=O)C[n+]1ccc2c([nH]c3ccccc32)c1C	5%	nt	-3%	nt	nt	1%
COc1cc2ncnc(N3CCN(C(=O)Nc4ccc(Oc5ccccc5)cc4)CC3)c2cc1OC	1%	nt	nt	nt	nt	10µM*
O=C(OCc1cn([C@@H]2CN(CC3CCCCC3)[C@@H](c3ccccc3)C[C@H]2O)nn1)c1ccccc1	-6%	nt	?	nt	25µM*	3%
Cc1ccc(C(=O)Nc2cccc(C(F)(F)F)c2)cc1Nc1ccccn1	-2%	13%[10 µM]	?	-20%[9.22 µM]	32µM*	-1%
COc1cc(CNCCc2ccc(S(N)(=O)=O)cc2)ccc1OCc1ccc(Cl)cc1	-109%	-6%	18µM*	-9%	22µM*	?
COc1cc(NC(=S)N2CCN(c3ccccn3)CC2)cc(OC)c1	-3%	21%[10 µM]	-8%	8.9µM*	i	-20%
C=CC(=O)N1C/C(=C/c2ccc(Cl)cc2)C(=O)/C(=C\c2ccc(Cl)cc2)C1	5µM*	nt	2.8µM*	nt	0.89µM*	2.2µM*
Oc1ccc(C=Cc2cc(O)cc(O)c2)cc1	nt	nt	59%	nt	nt	nt
CCCSc1nnc(Sc2nnnn2-c2ccccc2)s1	-35%	-58%[10 µM]	?	22µM*	?	?
